Laboratory results reported in the supplement of paper PMC7184167.
Structures can show the parent of a compound that is named as a salt.

The compounds below were run on replication-induced senescent mouse newborn dermal fibroblasts (NBF) (assay: relative cell viability of senescent cells (fraction); higher = less killing of senescent cells). Settings: 1 µM; 3 days.
Method: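 Replication-induced senescent newborn mouse skin fibroblasts (NBFs) in 24-well plates were treated with a Selleck FDA-approved drug library at 1 µM for 3 days.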

Q: With CN/C(=N\CCSCc1nc[nH]c1C)NC#N [Cimetidine] as the compound, how does the relative cell viability read?
A: 1.01

Q: C[C@@H](c1ncncc1F)[C@](O)(Cn1cncn1)c1ccc(F)cc1F [Voriconazole] was tested. Which relative cell viability did it give?
A: 0.928

Q: With CC(C)[N+]1(C)[C@@H]2CC[C@H]1C[C@@H](OC(=O)C(CO)c1ccccc1)C2 (some centres undefined) [Ipratropium Bromide] as the compound, how does the relative cell viability read?
A: 0.902

Q: CCCNC(C)C(=O)Nc1ccccc1C (centres undefined) [Prilocaine] was tested. Which relative cell viability did it give?
A: 0.827

Q: O=C(c1cc(Cc2n[nH]c(=O)c3ccccc23)ccc1F)N1CCN(C(=O)C2CC2)CC1 was tested. Which relative cell viability did it give?
A: 1.09

Q: CC(C(=O)O)c1cccc(C(=O)c2ccccc2)c1 (centres undefined) [Ketoprofen] was tested. Which relative cell viability did it give?
A: 0.757

Q: How did the relative cell viability turn out when Cc1nc2n(c(=O)c1CCN1CCC(c3noc4cc(F)ccc34)CC1)CCCC2 [Risperidone] was run?
A: 0.76

Q: Which relative cell viability does the source give for C[C@]12CC[C@@H]3c4ccc(O)cc4C[C@@H](CCCCCCCCC[S+]([O-])CCCC(F)(F)C(F)(F)F)[C@H]3[C@@H]1CC[C@@H]2O (some centres undefined) [Fulvestrant] here?
A: 0.971

Q: With CC(C)NCC(O)COc1ccc(CCOCC2CC2)cc1 (centres undefined) [Betaxolol HCl] as the compound, how does the relative cell viability read?
A: 1.1

Q: NCCCC(O)(P(=O)(O)O)P(=O)(O)O [Alendronate sodium trihydrate] was tested. Which relative cell viability did it give?
A: 0.251

Q: Which relative cell viability does the source give for CCCCCCCCCCC[C@@H](C[C@@H]1OC(=O)[C@H]1CCCCCC)OC(=O)[C@H](CC(C)C)NC=O [Orlistat] here?
A: 0.998

Q: For C[C@@H]1CN(c2c(F)c(N)c3c(=O)c(C(=O)O)cn(C4CC4)c3c2F)C[C@H](C)N1 [Sparfloxacin], which relative cell viability is on record?
A: 0.71

Q: With Nc1nc(=O)[nH]cc1F [Flucytosine] as the compound, how does the relative cell viability read?
A: 0.996

Q: Which relative cell viability does the source give for O=c1[nH]c(=O)n([C@H]2C[C@H](O)[C@@H](CO)O2)cc1C(F)(F)F [Trifluridine] here?
A: 0.971
